Results taken from PubChem BioAssay AID1159580 (chemical genetic matrix, 2015).
Hit rate of the full screen: of about 5,500 compounds, about 2,000 (36%) were called active. Inconclusive results (about 18%) are left out. No stated cut-off is given here; in the data, active means normalized growth mostly below about 0.91 (no sharp cut-off); inconclusive means no clear call, values can overlap the other calls; inactive means mostly above about 0.92. This is one part of the list.

Assay: chemical genetic growth profiling, strain panel (AID 1159580);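 further: tested at 20 µM; growth read once vehicle control cultures reached saturation at 30 °C; 1 = growth at the plate median or of vehicle wells; lower values mean less growth of the strain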
Details: S. cerevisiae deletion strains, growth OD

Measured: normalized growth

COC(=O)C(O)[C@H]1C(C)(C)[C@@H](OC(C)=O)[C@@H]2CC3=C4CC(=O)O[C@@H](c5ccoc5)[C@]4(C)CCC3[C@@]1(C)C2=O (some centres not stated)
inactive: locus YBR021W, strain FUR4, hits give low values 0.99 | locus YBR229C, strain ROT2, hits give low values 0.996 | locus YCL029C, strain bik1, hits give low values 1.02 | locus YDL035C, strain GPR1, hits give low values 0.994 | locus YDL074C, strain BRE1, hits give low values 0.941 | locus YDL101C, strain DUN1, hits give low values 1.01 | locus YDL185W, strain tfp1, hits give low values 1.01 | locus YDL192W, strain arf1, hits give low values 0.986 | locus YDR101C, strain arx1, hits give low values 1.01 | locus YDR162C, strain NBP2, hits give low values 0.963 | locus YDR318W, strain mcm21, hits give low values 0.989 | locus YDR388W, hits give low values 1 | locus YDR502C, strain sam2, hits give low values 1 | locus YER110C, hits give low values 1 | locus YER155C, strain BEM2, hits give low values 1.01 | locus YER167W, strain BCK2, hits give low values 0.986 | locus YGL078C, strain dbp3, hits give low values 1.01 | locus YGL086W, strain mad1, hits give low values 0.979 | locus YGL248W, strain PDE1, hits give low values 0.992 | locus YGR135W, strain pre9, hits give low values 0.97 | locus YGR252W, strain gcn5, hits give low values 0.989 | locus YHR079C, strain IRE1 (second series), hits give low values 1 | locus YHR094C, strain hxt1, hits give low values 1 | locus YHR129C, strain ARP1, hits give low values 0.989 | locus YHR200W, strain rpn10, hits give low values 1 | locus YIL066C, strain RNR3, hits give low values 0.981 | locus YIL073C, strain SPO22, hits give low values 1 | locus YIL125W, strain kgd1, hits give low values 1.01 | locus YIR030C, strain dcg1, hits give low values 1.01 | locus YJL095W, strain BCK1, hits give low values 0.915 | locus YJL134W, strain LCB3, hits give low values 0.995 | locus YJL168C, strain set2, hits give low values 0.995 | locus YJL187C, strain SWE1 (second series), hits give low values 0.993 | locus YJR043C, strain POL32, hits give low values 1.02 | locus YJR075W, strain HOC1, hits give low values 0.995 | locus YKL009W, strain mrt4, hits give low values 1.01 | locus YKL068W, hits give low values 1 | locus YKL085W, strain MDH1 (second series), hits give low values 0.995 | locus YKL085W, strain MDH1, hits give low values 0.995 | locus YKL190W, strain CNB1, hits give low values 0.998 | locus YKR001C, strain vps1, hits give low values 0.977 | locus YLR039C, strain RIC1, hits give low values 0.764 | locus YLR058C, strain SHM2, hits give low values 0.99 | locus YLR102C, strain apc9, hits give low values 0.993 | locus YLR262C, strain YPT6, hits give low values 0.805 | locus YLR268W, strain sec22, hits give low values 0.983 | locus YLR330W, strain CHS5, hits give low values 0.992 | locus YLR371W, strain rom2, hits give low values 0.982 | locus YLR418C, strain cdc73, hits give low values 0.906 | locus YML016C, strain PPZ1, hits give low values 0.994 | locus YML032C, strain rad52, hits give low values 1 | locus YML124C, strain tub3, hits give low values 1 | locus YMR078C, strain ctf18, hits give low values 0.983 | locus YMR223W, strain ubp8, hits give low values 0.99 | locus YMR307W, strain GAS1, hits give low values 0.76 | locus YNL067W, strain RPL9B, hits give low values 0.991 | locus YNL233W, strain BNI4, hits give low values 0.984 | locus YNL250W, strain rad50, hits give low values 1.02 | locus YNL271C, strain bni1, hits give low values 0.998 | locus YNL298W, strain CLA4, hits give low values 1.01 | locus YNL307C, strain MCK1, hits give low values 0.991 | locus YNL322C, strain KRE1, hits give low values 1 | locus YNR052C, strain pop2, hits give low values 0.99 | locus YOL012C, strain htz1 0.744 | locus YOL147C, strain pex11, hits give low values 1 | locus YOR061W, strain CKA2, hits give low values 0.997 | locus YOR069W, strain VPS5, hits give low values 0.996 | locus YOR136W, strain idh2, hits give low values 1.01 | locus YOR144C, strain elg1, hits give low values 1 | locus YOR184W, strain ser1, hits give low values 0.965 | locus YOR316C, strain cot1, hits give low values 1.01 | locus YPL055C, strain LGE1, hits give low values 1.01 | locus YPR119W, strain clb2, hits give low values 1 | locus YPR141C, strain kar3, hits give low values 0.992 | locus YPR163C, strain tif3, hits give low values 1 | locus YPR167C, strain met16, hits give low values 1 | strain wtn01, hits give low values 0.995
